Results reported in PubChem BioAssay (Tox21).
“And” between values parts separate entries of the source, which are not always exact repeats. Identical values can stand only once. Results filed as inconclusive are left out. Where a call stands in place of a potency, no number is given. Unmarked numbers belong to inactive results. The source made the active and inactive calls. Unless noted, calls follow the shape of the dose curve; as a rule, active = well fitted curve in the direction sought with a large enough effect in the repeat runs; inconclusive = weak or mixed curves; inactive = no such curve, though single readings can be large; an effect the other way counts as inactive or inconclusive.

What was measured:
[1] = qHTS assay to identify aromatase inhibitors - cell viability counter screen (AID 743084);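 also: cells stimulated with testosterone during compound exposure; nearly all actives have a fitted effect of over 55% in size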
[2] = target: Aryl hydrocarbon receptor (Homo sapiens) (UniProt P35869); assay: qHTS assay to identify small molecule that activate the aryl hydrocarbon receptor (AhR) signaling pathway (AID 743085); also: nearly all actives have a fitted effect of over 15% in size; also: potency is read from the fitted curve at half-maximal effect;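 as to activation: HG2L7.5c1 human HepG2 liver cells with stably integrated DRE-driven firefly reporter; series mostly up to about 70 µM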
Chain of Aryl hydrocarbon receptor (Homo sapiens) (P35869 whole entry, looked up): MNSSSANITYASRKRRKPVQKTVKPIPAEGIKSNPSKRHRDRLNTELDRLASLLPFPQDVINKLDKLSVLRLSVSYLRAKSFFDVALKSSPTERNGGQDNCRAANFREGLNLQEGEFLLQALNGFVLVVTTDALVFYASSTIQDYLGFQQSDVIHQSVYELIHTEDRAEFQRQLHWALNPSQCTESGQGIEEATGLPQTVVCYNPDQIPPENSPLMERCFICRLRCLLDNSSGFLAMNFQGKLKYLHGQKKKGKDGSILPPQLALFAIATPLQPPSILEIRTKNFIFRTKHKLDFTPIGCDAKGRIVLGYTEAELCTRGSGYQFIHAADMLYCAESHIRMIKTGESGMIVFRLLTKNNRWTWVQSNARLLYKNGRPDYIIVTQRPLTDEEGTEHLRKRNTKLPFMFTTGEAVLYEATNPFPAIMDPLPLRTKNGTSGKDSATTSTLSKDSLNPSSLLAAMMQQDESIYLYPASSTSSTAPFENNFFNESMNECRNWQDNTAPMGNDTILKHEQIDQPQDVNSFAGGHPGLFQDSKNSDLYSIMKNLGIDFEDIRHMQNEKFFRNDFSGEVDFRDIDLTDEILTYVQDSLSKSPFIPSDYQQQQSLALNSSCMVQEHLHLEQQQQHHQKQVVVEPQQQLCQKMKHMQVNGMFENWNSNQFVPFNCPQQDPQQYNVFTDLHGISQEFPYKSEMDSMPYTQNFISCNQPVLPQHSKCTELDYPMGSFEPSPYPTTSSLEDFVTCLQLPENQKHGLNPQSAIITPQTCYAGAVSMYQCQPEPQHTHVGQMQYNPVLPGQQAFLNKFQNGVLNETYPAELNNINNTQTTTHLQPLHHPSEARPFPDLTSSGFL
In short: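 Luminescence (ONE-Glo) from a dioxin-responsive-element luciferase reporter in HG2L7.5c1 HepG2 cells after 24 hr compound exposure at 37C; viability measured by CellTiter-Fluor fluorescence beforehand.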

[3] = qHTS assay to identify small molecule that activate the aryl hydrocarbon receptor (AhR) signaling pathway - cell viability counter screen (AID 743086);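 also: HepG2 liver cells carrying the AhR DRE luciferase reporter; series mostly up to about 70 µM; nearly all actives have a fitted effect of over 45% in size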
In short: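 HepG2-AhR-luc (HG2L7.5c1) cells, 4000/well, treated 24 h at 37 C with compound; viability measured as CellTiter-Fluor fluorescence after 30 min in the same wells as the luciferase read.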

[4] = target: Peroxisome proliferator-activated receptor gamma (Homo sapiens) (UniProt P37231); assay: qHTS assay to identify small molecule agonists of the peroxisome proliferator-activated receptor gamma (PPARg) signaling pathway (AID 743094; active = well fitted activation curve with a large enough effect in the signal ratio in the repeat runs, not every such curve was filed as active; the % refers to the signal ratio)
Chain of Peroxisome proliferator-activated receptor gamma (Homo sapiens) (P37231 whole entry, looked up): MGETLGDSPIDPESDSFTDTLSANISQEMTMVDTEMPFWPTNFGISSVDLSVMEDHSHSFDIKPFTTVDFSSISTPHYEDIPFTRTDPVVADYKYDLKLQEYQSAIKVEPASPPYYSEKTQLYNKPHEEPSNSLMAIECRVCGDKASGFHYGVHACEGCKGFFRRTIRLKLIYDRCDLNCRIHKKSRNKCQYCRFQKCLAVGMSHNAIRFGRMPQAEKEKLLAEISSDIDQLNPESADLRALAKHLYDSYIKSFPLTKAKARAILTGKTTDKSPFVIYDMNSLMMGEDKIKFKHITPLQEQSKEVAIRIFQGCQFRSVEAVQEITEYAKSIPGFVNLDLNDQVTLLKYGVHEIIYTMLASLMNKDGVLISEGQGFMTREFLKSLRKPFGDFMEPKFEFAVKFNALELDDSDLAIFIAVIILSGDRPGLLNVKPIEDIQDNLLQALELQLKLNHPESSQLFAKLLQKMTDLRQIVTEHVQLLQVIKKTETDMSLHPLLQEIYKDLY
In short: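 HEK293H PPARg-bla cells, 5 h settle at 37C/5% CO2; compound (DMSO) 17 h, 37C; B/G FRET substrate 1 h RT; fluorescence intensity read-out. qHTS format.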

[5] = target: Peroxisome proliferator-activated receptor gamma (Homo sapiens) (UniProt P37231); assay: qHTS assay to identify small molecule antagonists of the peroxisome proliferator-activated receptor gamma (PPARg) signaling pathway (AID 743191; calls by dose curve; also: series mostly up to about 63 µM; nearly all actives have a fitted effect of over 30% in size)
In short: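 GeneBLAzer PPARg UAS-bla HEK293H cells, 5 h post-plating, exposed to compounds 17 h at 37C. LiveBLAzer B/G FRET substrate added for 1 h at room temperature; beta-lactamase reporter read by fluorescence intensity.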

[6] = qHTS assay to identify small molecule antagonists of the peroxisome proliferator-activated receptor gamma (PPARg) signaling pathway - cell viability counter screen (AID 743194); also: nearly all actives have a fitted effect of over 55% in size
In short: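 Cytotoxicity counter screen in PPARg-bla HEK293H cells, same wells as reporter assay. Compounds plus 50 nM rosiglitazone (final) for 17 h at 37 C, then viability read by CellTiter-Glo luminescence.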

[7] = qHTS assay for small molecule agonists of the antioxidant response element (ARE) signaling pathway (AID 743202; active = well fitted activation curve with a large enough effect in the signal ratio in the repeat runs, not every such curve was filed as active; the % refers to the signal ratio; also: potency is read from the fitted curve at half-maximal effect)
In short: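 HepG2 ARE-bla cells; 16 h treatment at 37 C; FRET-based beta-lactamase fluorescence read after 2 h substrate incubation at room temperature.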

[8] = qHTS assay for small molecule agonists of the antioxidant response element (ARE) signaling pathway - cell viability counter screen (AID 743203; calls by dose curve; also: nearly all actives have a fitted effect of over 55% in size)
In short: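 Luminescence read-out (CellTiter-Glo, 30 min at room temperature) measured cell viability in the same wells as the ARE beta-lactamase reporter. HepG2 ARE-bla cells were treated with compounds for 16 hrs at 37C/5% CO2.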

[9] = qHTS assay for small molecule activators of the heat shock response signaling pathway - cell viability counter screen (AID 743209); also: nearly all actives have a fitted effect of over 50% in size
In short: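 HSE-bla HeLa; 1500 cells/well; overnight 37 C, 5% CO2; compound 5 h 37 C; LiveBLAzer B/G substrate 2.5 h RT; CellTiter-Glo 30 min RT; luminescence.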

[10] = qHTS assay for small molecule activators of the heat shock response signaling pathway (AID 743210; active = well fitted activation curve with a large enough effect in the signal ratio in the repeat runs, with a control signal flat, not every such curve was filed as active; the % refers to the signal ratio;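 also: HeLa cells with beta-lactamase reporter driven by heat shock elements; series mostly up to about 63 µM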)
In short: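 Following overnight attachment, HSE-bla HeLa cells received test compounds for 5 h at 37 C; beta-lactamase activity was then detected via FRET substrate fluorescence.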

Compound	Potency [1]	Potency [2]	Potency [3]	Potency [4]	Potency [5]	Potency [6]	Potency [7]	Potency [8]	Potency [9]	Potency [10]
Cc1oncc1C(=O)Nc1ccc(C(F)(F)F)cc1	inactive	1.14 µM (active) and 21.7 µM (active)	inactive	inactive	inactive	inactive	30.6 µM (active)	inactive	inactive	inactive
CC(C)OCC1CO1 (stereo unspecified)	inactive	inactive	inactive	inactive	inactive	inactive	inactive	inactive	inactive	
CC(=O)[C@H]1CC[C@H]2[C@@H]3C[C@H](C)C4=CC(=O)CC[C@]4(C)[C@H]3[C@@H](O)C[C@]12C	inactive	inactive	inactive	inactive	inactive	inactive	inactive	inactive	inactive	inactive
CC1=CC(=O)CC(C)(C)C1(O)/C=C/C(C)=C\C(=O)O (stereo unspecified)	inactive	inactive	inactive	inactive	inactive	inactive	inactive	inactive	inactive	
CCOC(=O)OCC	inactive	inactive	inactive	inactive	inactive	inactive	inactive	inactive	inactive	
Cc1occc1C(=O)Nc1ccc(C(=O)N2CCC(F)(F)/C(=C\C(=O)N3CCC(N4CCCCC4)CC3)c3ccccc32)cc1	inactive	inactive	inactive	inactive	inactive	inactive		inactive	inactive	
CC(C)CCCCCOC(=O)CCCCC(=O)OCCCCCC(C)C	inactive	inactive	inactive	inactive	inactive	inactive		inactive	inactive	inactive
Cc1ccnc2ccccc12	inactive	inactive	inactive	inactive	inactive	inactive	inactive	inactive	inactive	inactive
c1cnc2c(n1)CCCC2	inactive	inactive	inactive	inactive	inactive	inactive	inactive	inactive	inactive	inactive
CCN(CC)CCNC(=O)c1ccc(NC(C)=O)cc1	inactive	inactive	inactive	inactive	inactive	inactive	inactive	inactive	inactive	inactive
Cc1ccc(S)cc1	inactive	inactive	inactive	inactive	inactive	inactive	inactive	inactive	inactive	
CCOC(=O)c1ccccc1OC	inactive	inactive	inactive	inactive	inactive	inactive	inactive	inactive	inactive	inactive
O=C(O)c1ccc(CO)o1	inactive	inactive	inactive	inactive	inactive	inactive	inactive	inactive	inactive	inactive
CCn1cc(C(=O)O)c(=O)c2cc(F)c(N3CCNCC3)nc21	inactive	inactive	inactive	inactive	inactive	inactive	inactive	inactive	inactive	inactive
OC(CCCN1CCCCC1)(c1ccccc1)c1ccccc1	inactive	inactive	inactive	inactive	inactive	inactive	inactive	inactive	inactive	inactive
CCCCCCCCSCCO	inactive	inactive	inactive	inactive	inactive	inactive	inactive	inactive	inactive	inactive
C=CCOC(=O)/C=C\C(=O)OCC=C	inactive	inactive	inactive	inactive		inactive	27.8 µM (active)	inactive		
Nc1ccc(S(=O)(=O)O)cc1	inactive	inactive	inactive	inactive	inactive		inactive	inactive	inactive	inactive
C=C(C)C(=O)OCCOC(=O)CC(C)=O	inactive	inactive	inactive	inactive	inactive		inactive	inactive	inactive	inactive
C=CC(C)(O)CCCC(C)CCCC(C)CCCC(C)C (stereo unspecified)	inactive	inactive	inactive	inactive		inactive	inactive	inactive	inactive	inactive
CCN(Cc1cccc(S(=O)(=O)O)c1)c1ccc(C(=C2C=CC(=[N+](CC)Cc3cccc(S(=O)(=O)[O-])c3)C=C2)c2ccccc2)cc1	inactive	inactive	inactive	inactive		inactive	38.3 µM (active)	inactive	inactive	
O=C(O)c1snc(Cl)c1Cl	inactive	61.1 µM (active)	inactive	inactive	inactive		inactive	inactive	inactive	
Cc1nc2ccccn2c(=O)c1CCN1CCC(C(=O)c2ccc(F)cc2)CC1	inactive	inactive	inactive	inactive	inactive	inactive		inactive	inactive	inactive
CC(C)C(OC(=O)c1ccccc1)C(C)(C)COC(=O)c1ccccc1 (stereo unspecified)	inactive	inactive	inactive	inactive		inactive	inactive	inactive	inactive	inactive
